# nsP2pro primary – Primary qHTS for inhibitors of NSP2Pro chikungunya virus (CHIKV); 31,000 tested, 1.1% active; Polyprotein P1234 (Chikungunya virus (strain S27-African prototype)), Q8JUX6; AID 1964107, 2024; FRET peptide cleavage, nsP2pro, fluorescence 1 h; Potency, µM (titrated, usually from 24.9 µM), without a hit: top-dose activity change, negative = inhibition, most hits filed as inhibitors; note: nearly all actives have a fitted effect of over 60% in size
#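 Recombinant nsP2pro (150 nM) was preincubated with compound 15 min at room temperature in 10 mM Tris-HCl pH 8.0, 0.01% Tween 20. Peptide 2 FRET substrate (2.5 uM) was then added and fluorescence read after 1 h. Seven-point series, up to 25 uM.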
# nsP2 cell sec – Secondary cell base assay for inhibitors of NSP2Pro Chikungunya virus (CHIKV); shares compounds with nsP2pro primary; cell-based CHIKV nsP2 protease reporter assay; Potency, µM (top dose mostly 51.1 µM), for the others: at the top dose activity change, negative = inhibition, hits mostly inhibitors; 450 tested, 10% active; note: nearly all actives have a fitted effect of over 70% in size
# CHIKV NSP2 FL – Selectivity profile for inhibitors of NSP2Pro chikungunya virus (CHIKV): Full length NSP2 enzyme counterscreen (CHIKV-NSP2); shares compounds with nsP2pro primary; Full-length CHIKV NSP2 protease enzymatic counterscreen; Potency, µM (highest dose often 50.7 µM), for the others: at the top dose activity change, negative = inhibition, actives largely listed as inhibitors; 410 tested, 39% active; note: nearly all actives have a fitted effect of over 65% in size
# Furin counterscr – Selectivity profile for inhibitors of NSP2Pro chikungunya virus (CHIKV): Human furin counterscreen | 410 tested, 6% active | Recombinant human furin enzymatic counterscreen, fluorogenic substrate | shares compounds with nsP2pro primary | Potency, µM (series often up to 50.6 µM), for the others: at the top dose activity change, negative = inhibition, usual class: inhibitors | AID 1964102, 2024
# NS23 peptide cs – Selectivity profile for inhibitors of NSP2Pro chikungunya virus (CHIKV): Endogenous NS2/3 peptide Counterscreen | shares compounds with nsP2pro primary | 410 tested, 34% active | Purified CHIKV nsP2 protease, endogenous NS2/3 peptide cleavage | AID 1964103, 2024 | Potency, µM (titrated, usually from 51 µM), for the others: top-dose activity change, negative = inhibition, actives largely listed as inhibitors; note: nearly all actives have a fitted effect of over 55% in size
# Papain counter – Selectivity profile for inhibitors of NSP2Pro chikungunya virus (CHIKV): Papain Counterscreen; shares compounds with nsP2pro primary; AID 1964104, 2024; Potency, µM (titrated, usually from 51 µM), for the others: top-dose activity change, negative = inhibition, usual class: inhibitors; purified papain protease activity, enzymatic inhibition; 410 tested, 5% active
# nsP2pro conf qHTS – Confirmatory qHTS for inhibitors of NSP2Pro chikungunya virus (CHIKV) | AID 1964105, 2024 | CHIKV nsP2 protease enzymatic activity, qHTS | 410 tested, 43% active | Potency, µM (highest dose often 25.5 µM), without a hit: at the top dose activity change, negative = inhibition, usual class: inhibitors | shares compounds with nsP2pro primary; note: nearly all actives have a fitted effect of over 75% in size
# HCV NS3 4A cs – Selectivity profile for inhibitors of NSP2Pro chikungunya virus (CHIKV): NS34A-HCV Counterscreen. shares compounds with nsP2pro primary. HCV NS3/4A protease biochemical counterscreen. Potency, µM (doses to about 50.9 µM), usual class: inhibitors. 410 tested, 20% active; note: nearly all actives have a fitted effect of over 55% in size
# * marks the source's active call; other numbers are inactive results; i = inactive; ? = inconclusive; ! = not confirmed by another sample; [ ] = remark or other dose. The sample as a whole holds a higher share of hits than the screen did. Calls come from the whole dose curve. % is set by controls: 0 for no effect and ±100 for the full control effect; potency is the fitted concentration of half-maximal effect.
SMILES,nsP2pro primary,others
Cc1oc(=O)oc1COC(=O)N1CC[C@@H](N2CC/C(=C\C3=C(C(=O)O)N4C(=O)[C@@H](NC(=O)/C(=N/O)c5nsc(N)n5)[C@H]4SC3)C2=O)C1,-3%,
O=C(COc1ccccc1[N+](=O)[O-])N1CCN(CCc2ccncc2)CC1,?,nsP2 cell sec=9%
COCC1CN(C)CC12CCN(Cc1sccc1C)CC2 (stereo not drawn),0%,
CCN1CCCN(S(=O)(=O)c2cccs2)CC12CCOCC2,5%,
COc1ccc(C[C@H](C)NC[C@@H](O)c2ccc(O)c(NC=O)c2)cc1,12%,
COC(=O)c1c(NC(=O)CCCOc2cccc(C)c2)sc2c1C(C(=O)OC)CC2 (stereo not drawn),1.9µM*,nsP2 cell sec=15µM*!;CHIKV NSP2 FL=18µM*;Furin counterscr=-12%;NS23 peptide cs=5.2µM*;Papain counter=-11%;nsP2pro conf qHTS=2.5µM*;HCV NS3 4A cs=i
O=C(O)c1cc(O)c2c(c1)C(=O)c1cccc(O)c1C2=O,?,nsP2 cell sec=-12%;CHIKV NSP2 FL=15%;Furin counterscr=5%;NS23 peptide cs=i;Papain counter=?;nsP2pro conf qHTS=22%;HCV NS3 4A cs=i
c1ccc(CN(Cc2ccccc2)Cc2nnc(-c3cc4ccccc4[nH]3)s2)cc1,8.9µM*,nsP2 cell sec=25%;CHIKV NSP2 FL=12%;Furin counterscr=-5%;NS23 peptide cs=27%;Papain counter=2%;nsP2pro conf qHTS=2%;HCV NS3 4A cs=i
CC(NC(=O)[C@H](Cc1ccccc1)NC(=O)OCc1ccccc1)C(=O)CF (stereo partly drawn),-28%,
Cc1cccc(C(=O)Nc2cc3c(cc2N2CCCCC2)n(C)c(=O)n3C)c1,-9%,
CNc1oc(-c2c[nH]c3ccccc23)nc1C#N,i,
Cc1cc(C[C@@H]2COC[C@@H]2NC(=O)c2cn(C)c3ccccc23)on1,0%,
Cc1cc(Nc2ncnc3ccc(-c4ccc(CNCCS(C)(=O)=O)o4)cc23)ccc1Oc1ccn2ncnc2c1,1.2µM*,nsP2 cell sec=-13%;CHIKV NSP2 FL=4.1µM*;Furin counterscr=-13%;NS23 peptide cs=?;Papain counter=?;nsP2pro conf qHTS=4.5µM*;HCV NS3 4A cs=?
C(#Cc1cccc(CN2CCOCC2)c1)CCN1CCCCC1,9.9µM*,nsP2 cell sec=6%;CHIKV NSP2 FL=?;Furin counterscr=-12%;NS23 peptide cs=?;Papain counter=-10%;nsP2pro conf qHTS=?;HCV NS3 4A cs=i
O=C(/C=C/c1ccc(O)c(O)c1)O[C@H]1[C@@H]2C=CO[C@@H](O[C@@H]3O[C@H](CO)[C@@H](O)[C@H](O)[C@H]3O)[C@@H]2[C@@]2(CO)O[C@@H]12,-7%[10 µM],
COc1cc(O)c(C(CC(=O)N2CCC[C@H](C)C2)c2ccc3c(c2)OCO3)c(OC)c1 (stereo partly drawn),2%[39.2 µM],
Cc1ccc(S(=O)(=O)Nc2cnccc2C(=O)Nc2nc(-c3cc4ccccc4o3)cs2)cc1,-7%,
Cc1ccc2nc3sc(C(=O)NC4CCC(O)CC4)cc3cc2c1 (stereo not drawn),4%,
O=C(O)c1cc(N=Nc2ccc(O)c(C(=O)O)c2)ccc1O,-18%,
CCCC(C)NC(=O)Cn1nc(-c2ccc(C)cc2)ccc1=O (stereo not drawn),-10%,
OC[C@H]1O[C@@H](OC/C=C/c2ccc(O)cc2)[C@H](O)[C@@H](O)[C@@H]1O,16%,
CC(C)CCNC(=O)C1CCCN(C2CCN(CCc3ccccc3)CC2)C1 (stereo not drawn),4%,
COc1ccc(S(=O)(=O)Nc2cccnc2Nc2ccc(O)cc2)cc1,?,nsP2 cell sec=-8%;CHIKV NSP2 FL=8%;Furin counterscr=-13%;NS23 peptide cs=i;Papain counter=-9%;nsP2pro conf qHTS=1%;HCV NS3 4A cs=i
O=C(Nc1nc(-c2ccccc2)cs1)c1ccncc1NS(=O)(=O)c1cccnc1,i,
Cc1nccn1C1(C(=O)O)CCN(Cc2ccc(-c3ccn[nH]3)o2)CC1,-15%,
SMILES,nsP2pro primary,others
CN(C(=O)Cc1ccsc1)C1CCc2nn(C)c(=O)n2CC1 (stereo not drawn),-4%,
CCNC(=O)c1ccc(-c2ccc3ncnc(NCc4ccc(C)o4)c3c2)o1,-19%,
Cc1ccnc(NC(=S)NC2CN(c3cccc(C(F)(F)F)c3)C2)c1,2%,
Fc1cccc(CSc2nc3ncc(Br)cc3[nH]2)c1,i,
Cc1cc(C)nc(NC(=S)N2CCN(c3ccc(F)c(F)c3)CC2)c1,3%,
Cc1cc(C)cc(NC(=O)CSc2nc3sc4c(c3c(=O)[nH]2)CCCC4)c1,-21%,
O=NCc1ccc([N+](=O)[O-])o1,-23%,
Cc1ccc(-c2ccc(=O)n(CC(=O)NCCCc3ccco3)n2)cc1,-24%,
CC(C)CCNC(=O)[C@H](CC(C)C)NC(=O)[C@H]1O[C@@H]1C(=O)O,-10%,
O=C(NC1CCCCC1)O[C@@H]1CO[C@H]2[C@@H]1OC[C@@H]2NS(=O)(=O)c1ccc(Cl)cc1,-21%,
COc1ccc2nc(-c3ccc(F)cc3Cl)sc2c1,-13%,
COc1cc(OC)cc(-c2onc(C)c2C(=O)NCCC(c2ccccc2)c2ccccc2)c1,1%,
